Measured values reported in PubChem BioAssay (NCATS).
Inconclusive results are not listed. The source made the active and inactive calls. Unless noted, no rule for the calls is given here.

Experiments:
[1] = qHTS profiling of the MIPE4 collection as inhibitors of Plasmodium falciparum (3D7) proliferation (AID 743344);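 also: scaled between DMSO vehicle wells and 0.29 µM artemisinin as full inhibition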; conditions: P. falciparum 3D7 in erythrocytes, SYBR Green DNA fluorescence, 72 h; at 28.5 µM unless noted
Method in brief: (§1)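 Parasite DNA was quantified by SYBR Green I fluorescence (ex 485, em 535 nm) after overnight lysis in saponin/Triton buffer at room temperature. Cultures at 0.3% parasitemia and 2.5% hematocrit were first exposed to compound for 72 h at 37 C; signals were normalised to artemisinin (0.29 uM) and vehicle wells.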

[2] = qHTS profiling of the MIPE4 collection as inhibitors of Plasmodium falciparum (DD2) proliferation (AID 743345); conditions: P. falciparum Dd2 in erythrocytes, SYBR Green DNA, 72 h; at 28.5 µM unless noted
Method in brief: as §1

[3] = qHTS profiling of the MIPE4 collection as inhibitors of Plasmodium falciparum (DD2) proliferation (Rep 2) (AID 743346); conditions: P. falciparum Dd2 in erythrocytes, SYBR Green DNA, 72 h; at 28.5 µM unless noted
Method in brief: as §1

[4] = qHTS profiling of the MIPE4 collection as inhibitors of Plasmodium falciparum (HB3) proliferation (AID 743347);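 also: plate controls were DMSO vehicle wells for no effect and artemisinin wells for full effect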; conditions: P. falciparum HB3 in erythrocytes, SYBR Green DNA, 72 h; at 28.5 µM unless noted
Method in brief: as §1

[5] = High-throughput drug toxicity screening in the BPDCN cell line Gen2.2 (AID 1224824); conditions: Gen2.2 BPDCN cells; at 45.8 µM (top of the series) unless noted;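 also: cells exposed to compounds for 48 h before reading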
Method in brief: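 Gen2.2 cells, 500 per well in phenol red-free RPMI with 10% FBS, exposed to compounds 48 h at 37 C, 5% CO2; viability by CellTiter-Glo luminescence. Percent activity scaled to DMSO (100%) and 9.2 uM bortezomib final (0%).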

[6] = High-throughput drug toxicity screening in the BPDCN cell line Cal-1 (AID 1224825); conditions: Cal-1 BPDCN cell viability, qHTS; at 45.8 µM (top of the series) unless noted
Method in brief: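 CellTiter-Glo luminescence after 48 h compound exposure; percent activity scaled with DMSO as 100% and bortezomib (9.2 uM final) as 0%. Cal-1 cells seeded at 500/well in RPMI, 10% FBS, no phenol red.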

[7] = qHTS assay for measurement of the activity of small molecule inhibitors on Zika virus induced Caspase-3 activity in human iPSC derived neural progenitor cells (hNPCs) (AID 1224857; active = well fitted inhibition curve with a large enough effect; also: % of control where 0% means no effect; nearly all actives have a fitted effect of over 65% in size); conditions: hNPCs ZIKV-induced caspase-3/7, Caspase-Glo luminescence, 6 h; series mostly up to 45.7 µM
Method in brief: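 Caspase-3/7 induction by a 6-hour ZIKV infection was quantified with a luminescent Caspase-Glo 3/7 reagent incubated 30 minutes at room temperature. Compounds were preincubated with hNPCs for 1 hour; inhibition was calculated against uninfected and infected control wells.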

[8] = qHTS assay for measurement of the activity of small molecule inhibitors on Zika virus induced Caspase-3 activity in human astrocytoma cells (AID 1224859; active = well fitted inhibition curve with a large enough effect;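 also: plate controls were ZIKV-infected untreated cells for no effect and uninfected cells for full effect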); conditions: SNB-19 ZIKV-induced caspase-3/7, luminescence, 6 h; series mostly up to 45.7 µM
Method in brief: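 In SNB-19 cells plated at 250 cells/well and grown 16-20 h, compounds were applied 1 h before ZIKV (2 FFU/cell). Six hours later caspase-3/7 luminescence was recorded.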

Row | SMILES | parasite growth, % of DMSO control [1] | parasite growth remaining, % of DMSO control (lower = more inhibition) [2] | parasite growth, % of control (lower = inhibition) [3] | growth, % of control [4] | cell viability, % of control (lower = more cytotoxic) [5] | viability (% of control) [6] | Potency [7] | Potency [8]
1 | Nc1nc(Cl)nc2c1ncn2[C@@H]1O[C@H](CO)[C@@H](O)[C@H]1F | 81.5% | 97.5% | 63.9% | 96.1% | 159% | 13.2% | inactive | inactive
2 | CCn1c(-c2nonc2N)nc2cncc(CNC3CCNCC3)c21 | 45.1% | 89.6% | 43.8% | 7.55% | 7.5% | 56.5% | inactive | inactive
3 | COc1cc2nc(-c3cc(F)ccc3O)nc(N[C@@H]3CNC[C@@H]3C(C)(C)O)c2cc1OC | 6.37% | 6.09% | 8.84% | 3.61% | 4.14% | 5.24% | inactive | inactive
4 | C[C@@H]1CC=CC=CC=CC=C[C@@H](O[C@@H]2O[C@H](C)[C@@H](O)[C@H](N)[C@H]2O)C[C@@H]2O[C@](O)(C[C@@H](O)C[C@@H]3O[C@@H]3C=CC(=O)O1)C[C@H](O)[C@@H]2C(=O)O | 46.3% | 67% | 59% | 52.6% | 186% | 110% | inactive | inactive
5 | COc1cc(F)c(C(C)C)cc1-c1ccc(C(F)(F)F)cc1CN1C(=O)O[C@H](c2cc(C(F)(F)F)cc(C(F)(F)F)c2)[C@@H]1C | 6.82% | 9.07% | 31.9% | 9.46% | 115% | 33.1% | inactive | inactive
6 | C[C@H]1[C@H](O)O[C@@H]2O[C@@]3(C)CC[C@@H]4[C@H](C)CC[C@@H]1[C@@]24OO3 | 18.9% | 7.23% | 13.8% | 11.1% | 15.8% | 7.2% | inactive | inactive
7 | CN(C)c1ccc(-c2nc3ncc(Cl)c(N4CCN(CC(=O)Nc5nccs5)CC4)c3[nH]2)cc1 | 6.94% | 9.69% | 8.18% | 2.92% | 3.51% | 8.53% | inactive | inactive
8 | Cc1cc(C(C)Nc2ccccc2)c2nc(N3CCOCC3)cc(=O)n2c1 (stereo not drawn) | 11.8% | 71.3% | 31.1% | 15.4% | 47.8% | 62.3% | inactive | inactive
9 | CC(C)(O)CC(=O)NCCn1ccc2ncnc(Nc3ccc(Oc4cccc(C(F)(F)F)c4)c(Cl)c3)c21 | 11.6% | 18.3% | 23% | 9.01% | 75.3% | 61.4% | inactive | inactive
10 | C[C@@H](O)[C@H]1C(=O)N2C(C(=O)OCOC(=O)C(C)(C)C)=C(SC3CN(C4=NCCS4)C3)[C@H](C)[C@H]12 | 66% | 99.9% | 107% | 104% | 58.2% | 39.5% | inactive | inactive
11 | CC(C)(C)c1nc(-c2cccc(NS(=O)(=O)c3c(F)cccc3F)c2F)c(-c2ccnc(N)n2)s1 | 18.2% | 16.6% | 35% | 10.3% | 25.6% | 55.4% | inactive | inactive
12 | CO[C@H]1C=CO[C@@]2(C)Oc3c(C)c(O)c4c(O)c(c(C=NN5CCN(C)CC5)c(O)c4c3C2=O)NC(=O)C(C)=CC=C[C@H](C)[C@H](O)[C@@H](C)[C@@H](O)[C@@H](C)[C@H](OC(C)=O)[C@H]1C | 5.51% [at 5.51 µM] | 11.4% [at 5.51 µM] | 10.3% [at 5.51 µM] | 3.06% [at 5.51 µM] | 73% [at 15.3 µM] | 41.4% [at 15.3 µM] | inactive | inactive
13 | CCOc1ccccc1N=Nc1c(C)[nH]n(-c2nc(-c3ccccc3)cs2)c1=O | 92.5% | 102% | 82.1% | 87.1% | 97.4% | 63.6% | inactive | inactive
14 | COc1ccc(Cn2ccc3ccc(C(=O)NO)cc32)cc1 | 4.8% | 13.4% | 8.17% | 3.68% | 250% | 19.7% | inactive | inactive
15 | CCOC(=O)N1CCN([N+]([O-])=NOc2cc(ON=[N+]([O-])N3CCN(C(=O)OCC)CC3)c([N+](=O)[O-])cc2[N+](=O)[O-])CC1 | 56.9% | 45.7% | 49.8% | 48% | 87.7% | 81.2% | inactive | inactive
16 | CNC(=O)[C@H](CC1=CN=C2C=CCC=C12)NC(=O)[C@@H](CC(=O)NO)CC(C)C | 22% | 47.4% | 26.7% | 18.7% | 31.3% | 8.09% | inactive | inactive
17 | CCOC(=O)[C@H](CCc1ccccc1)N[C@@H](C)C(=O)N1CCCC1C(=O)O (stereo partly drawn) | 53.7% | 91.5% | 75.7% | 95.2% | 190% | 76.8% | inactive | inactive
18 | CCC(c1ccc(O)cc1)C(CC)c1ccc(O)cc1 (stereo not drawn) | 84.9% | 90% | 75% | 106% | 149% | 104% | inactive | inactive
19 | COc1cc(N2CCN(C)CC2)ccc1Nc1nc(N)c(C(=O)c2c(Cl)cccc2Cl)s1 | 20.2% | 8.77% | 14.6% | 21.1% | 72.5% | 49.7% | inactive | inactive

Row | SMILES | parasite growth, % of DMSO control [1] | parasite growth remaining, % of DMSO control (lower = more inhibition) [2] | parasite growth, % of control (lower = inhibition) [3] | growth, % of control [4] | cell viability, % of control (lower = more cytotoxic) [5] | viability (% of control) [6] | Potency [7] | Potency [8]
20 | Cn1cnc(-c2cc3nccc(Oc4ccc(NC(=S)NC(=O)Cc5ccccc5)cc4F)c3s2)c1 | 8.29% | 23.6% | 28.5% | 12% | 131% | 8.37% | inactive | inactive
21 | COC(=O)N1CCN(Cc2cccc(NC(=O)Nc3ccc(C)nc3)c2F)CC1 | 20.8% | 71.8% | 41.1% | 29.8% | 149% | 90.8% | inactive | inactive
22 | Cc1ccc(NC(=O)Nc2cc(C(F)(F)F)ccc2F)cc1Nc1ccc2c(c1)NC(=O)C2=Cc1ccc[nH]1 | 8.05% | 14.1% | 21.7% | 10.9% | 4.16% | 2.92% | inactive | inactive
23 | N[C@@H](CC(=O)N1CCn2c(nnc2C(F)(F)F)C1)Cc1cc(F)c(F)cc1F | 94.7% | 104% | 84.5% | 104% | 162% | 111% | inactive | inactive
24 | CC1(COc2ccc3c(c2)ncn3-c2ccc3cccc(N4CCC(N)CC4)c3n2)COC1 | 5.45% | 6.71% | 14.5% | 4.9% | 5.87% | 3.06% | inactive | inactive
25 | Cc1ccccc1C(C(=O)NC1CCCCC1)N(C(=O)CNc1ccc(C#N)cc1)c1cccc(F)c1 (stereo not drawn) | 145% | 93.3% | 75.5% | 530% | 161% | 128% | inactive | inactive
26 | O=C(O)C1=CO[C@@H](O[C@@H]2O[C@H](CO)[C@H](O)[C@H](O)[C@H]2O)[C@@H]2C(CO)=CC[C@H]12 | 99.8% | 96.1% | 83.9% | 103% | 78.1% | 23.1% | inactive | inactive
27 | N=C1SC(=Cc2ccc(-c3ccc4c(c3)C(=O)NC4=O)o2)C(=O)N1c1ccc(Br)cc1 | 9.09% | 21.3% | 30.9% | 9.17% | 13.7% | 35.6% | inactive | inactive
28 | CC(C)c1c(C(=O)Nc2ccccc2)c(-c2ccccc2)c(-c2ccc(F)cc2)n1CC[C@H](O)C[C@@H](O)CC(=O)O | 7.03% | 82.2% | 17.6% | 4.89% | 41.5% | 93.6% | inactive | inactive
29 | O=C(Nc1cccc(C(F)(F)F)c1)Nc1cc(S(=O)(=O)NC2CC2)ccc1-c1ccsc1 | 52.8% | 82.2% | 51.8% | 78.9% | 316% | 68.8% | inactive | inactive
30 | COc1c(C)c2c(c(O)c1CC=C(C)CCC(=O)O)C(=O)OC2 | 15.7% | 17.9% | 13.7% | 7.33% | 94.4% | 16.3% | inactive | inactive
31 | Cc1[nH]c(C=C2C(=O)Nc3ccc(S(=O)(=O)N(C)c4cccc(Cl)c4)cc32)c(C)c1C(=O)N1CCN(C)CC1 | 7.33% | 9.96% | 14.4% | 4.63% | 2.96% | 0.852% | inactive | inactive
32 | CC(C)CN(C[C@H](O)[C@H](Cc1ccccc1)NC(=O)O[C@H]1CCOC1)S(=O)(=O)c1ccc(N)cc1 | 6.57% | 73.7% | 56.3% | 42.8% | 149% | 97.6% | inactive | inactive
33 | CCC[C@@H](NC(=O)[C@@H]1[C@H]2CCC[C@@H]2CN1C(=O)[C@@H](NC(=O)[C@@H](NC(=O)c1cnccn1)C1CCCCC1)C(C)(C)C)C(=O)C(=O)NC1CC1 | 9.1% | 61.2% | 19.9% | 10.3% | 48.1% | 63.1% | inactive | inactive
34 | Cc1cc2nc3c(=O)[nH]c(=O)nc-3n(CC(O)C(O)C(O)CO)c2cc1C (stereo not drawn) | 21.3% | 57.4% | 22.3% | 17.8% | 77.3% | 101% | inactive | inactive
35 | CC(C)c1onc(-c2c(Cl)cccc2Cl)c1COc1ccc(C=Cc2cccc(C(=O)O)c2)c(Cl)c1 | 60.6% | – | 53.3% | 67.3% | 76.8% | 107% | inactive | inactive
36 | COc1nccc(-c2c(-c3ccc(F)cc3)ncn2C2CCC(O)CC2)n1 (stereo not drawn) | 42.3% | 80% | 52.5% | 28.5% | 192% | 43.4% | inactive | inactive
37 | C[C@H](c1ccc(F)cc1CCCC(=O)O)N(c1cc(F)ccc1F)S(=O)(=O)c1ccc(Cl)cc1 | 48.3% | 42.9% | 35.7% | 47.7% | 144% | 92.6% | inactive | inactive
38 | CN1c2ccccc2C(=O)N2CCc3c([nH]c4ccccc34)C21 (stereo not drawn) | 94.3% | 103% | 90.2% | 55% | 54.1% | 97% | inactive | inactive
